# Data: the supplement of paper PMC10127200
# Counter-ions that a name gives are not always drawn.
# How the values were obtained:
# Experiment in all cases: Euclidean distance of Cell Painting phenotypic profile (signed KS, 77 features) to DMSO centroid (dimensionless distance); 5 or 10 uM (library dependent); higher = stronger phenotypic change vs DMSO (phenoactivity)
# Conditions in all cases: 48 h
# 786-O = tested on: 786-O
# Summary of the method: (§1)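 At 10 or 5 uM, as set by the library, and 0.1% DMSO final, compounds were applied for 48 h to five cancer lines and one healthy fibroblast line. Stained cells were imaged confocally at 20X in 9 fields per well, and Harmony extracted 77 features scored as signed Kolmogorov-Smirnov statistics against vehicle wells on the same plate. Profiles underwent plate-position correction, correlation weighting and replicate averaging at the top dose. Phenoactivity is the Euclidean distance from each such profile to the median vehicle profile.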
# A549 = tested on: A549
# Summary of the method: as §1
# DU145 = tested on: DU145
# Summary of the method: as §1
# FB = tested on: FB
# Summary of the method: as §1
# HEPG2 = tested on: HEPG2
# Summary of the method: as §1
# OVCAR4 = tested on: OVCAR4
# Summary of the method: as §1
Structure (SMILES),Euclidean distance (786-O),Euclidean distance (A549),Euclidean distance (DU145),Euclidean distance (FB),Euclidean distance (HEPG2),Euclidean distance (OVCAR4)
CCN1CCN(Cc2ccc(-c3cc4c(N[C@H](C)c5ccccc5)ncnc4[nH]3)cc2)CC1,2.34,3.77,1.92,2.96,1.73,1.02
CC1=C(C(=O)O)N2C(=O)[C@@H](NC(=O)[C@H](N)c3ccc(O)cc3)[C@H]2SC1 [Cefadroxil hydrate],1.09,0.5,0.78,0.785,0.893,0.794
O=C(Nc1cccc(Nc2ncc(Br)c(NCCc3cnc[nH]3)n2)c1)N1CCCC1,2.94,3.51,3.14,3.05,2.43,3.33
CCN(CCCc1ccccc1)CCCc1ccccc1 [Alverine Citrate],0.97,1.06,1.22,1.12,0.789,1.01
CCN(CC)CC(=O)Nc1c(C)cccc1C [Lidocaine],1.65,0.785,1.51,0.913,0.435,1.11
CC1(N)CCN(c2cccnc2NC(=O)c2nc(-c3ncccc3C(F)(F)F)cnc2N)CC1,2.98,2.64,3.38,2.85,3.49,2.63
C[C@@H](OC[C@@]1(c2ccccc2)CC[C@]2(CCC(=O)N2)CN1)c1cc(C(F)(F)F)cc(C(F)(F)F)c1 [Rolapitant],1.23,1.85,1.34,1.17,1.3,1.41
CS(=O)(=O)n1cc2c(n1)CN([C@H]1CO[C@H](c3cc(F)ccc3F)[C@@H](N)C1)C2 [Omarigliptin (MK-3102)],1.02,2.02,1.89,1.7,2.25,2.16
CC12CCC(CC1=O)C2(C)C (configuration not stated) [Camphor],0.669,0.742,0.875,0.818,0.352,1.67
CCN(CC)CCNC(=O)c1cc(Cl)c(N)cc1OC [Metoclopramide HCl],0.662,0.513,0.62,0.54,0.614,0.647
Nc1ccc(S(N)(=O)=O)cc1 [Sulfanilamide],0.866,0.563,0.913,0.819,0.645,1.21
COCCCN1CCC(NC(=O)c2cc(Cl)c(N)c3c2OCC3)CC1 [Prucalopride Succinate],0.846,1.22,1.04,1.4,0.733,1.47
CC(=O)N[C@@H](CS)C(=O)O [Acetylcysteine],0.996,1.28,1.2,0.709,0.571,1.6
CC(C)C(=O)c1c(C(C)C)nn2ccccc12 [Ibudilast],0.973,0.58,0.981,0.71,0.459,1.29
Nc1c2c(nc3ccccc13)CCCC2 [Tacrine HCl],0.888,0.485,0.636,1.21,0.472,1.16
CCOC(=O)[C@H](CCc1ccccc1)N[C@H]1CS[C@H](c2cccs2)CN(CC(=O)O)C1=O [Temocapril HCl],0.717,0.454,0.716,0.895,0.434,0.878
Nc1ccn([C@@H]2O[C@H](CO)[C@@H](O)[C@@H]2O)c(=O)n1 [Cytarabine],3.08,2.79,2.54,3.39,2.79,3.15
COc1ccc(-c2ccc3c(N4CCOCC4)nc(N4C[C@@H](C)O[C@@H](C)C4)nc3n2)cc1CO,1.93,2.15,1.96,3.61,2,2.43
CCOC(=O)[C@H](CCc1ccccc1)N[C@@H](C)C(=O)N1[C@H](C(=O)O)C[C@H]2CCCC[C@@H]21 [Trandolapril],1.34,0.478,0.864,0.819,0.562,0.99
O=C(c1cccc(Cl)c1F)N1CCN(Cc2cccc(Nc3nccs3)n2)CC1,2.99,3.18,1.34,2.34,2.74,2.83
Cc1nnc(C(C)C)n1C1C[C@H]2CC[C@@H](C1)N2CC[C@H](NC(=O)C1CCC(F)(F)CC1)c1ccccc1 (stereo in doubt) [Maraviroc],1.35,0.711,1.04,1.1,0.487,1.71
O=C(Nc1cccc(C(F)(F)F)c1)Nc1cc(S(=O)(=O)NC2CC2)ccc1-c1ccsc1,0.684,1.29,1.11,1.51,2.45,1.01
CN(C)[C@@H](CCOc1cccc2ccccc12)c1ccccc1 [Dapoxetine HCl],1.49,0.787,2.96,1.26,1.1,1.26
COc1ccc(-c2ccc3c(N4CCOC[C@@H]4C)nc(N4CCOC[C@@H]4C)nc3n2)cc1CO,4,3.49,2.25,5.02,2.55,3.73
O=C(CCCN1CCN(c2ccccn2)CC1)c1ccc(F)cc1 [Azaperone],0.919,0.568,0.729,0.828,0.758,1.09
CCCC(C)NC(=O)c1ccc(Cl)c(Cl)c1 (configuration not stated),0.75,0.663,0.911,1.24,0.75,0.568
O=C(O)CCC(=O)c1ccc(-c2ccccc2)cc1 [Fenbufen],0.582,1.6,0.988,0.916,0.887,1.11
